# The source made the active and inactive calls. How the source made its calls: active means hit-call score of the fitted dose curve at least 0.9, where 1 is the maximum; inactive means score below 0.9.
# Target: Paired box protein Pax-6 (Homo sapiens) (UniProt P26367)
# Experiment: ATG_Pax6_CIS: Attagene CIS-FACTORIAL HepG2 Assay for human Paired Box 6 (PAX6) (AID 2282956)
# Conditions: HepG2 CIS-FACTORIAL PAX6 reporter transcription, RNA readout; actives raise or lower the signal
# Method: ATG_CIS is a cell-based, multiplexed-readout assay that uses HepG2, a human liver cell line, with measurements taken at 24 hours after chemical dosing in a 24-well plate.ATG_Pax6_CIS is one of 52 assay component(s) measured or calculated from the ATG_CIS assay. It is designed to make measurements of mRNA induction, a form of inducible reporter, as detected with fluorescence intensity signals by Reverse transcription polymerase chain reaction (RT-PCR) and Capillary electrophoresis technology.Data from the assay component ATG_Pax6_CIS was analyzed into 1 assay endpoint. This assay endpoint, ATG_Pax6_CIS, was analyzed with bidirectional fitting relative to DMSO as the negative control and baseline of activity. Using a type of inducible reporter, measures of mRNA for gain or loss-of-signal activity can be used to understand the reporter gene at the transcription factor-level as they relate to the gene PAX6. Furthermore, this assay endpoint can be referred to as a primary readout, because this assay has produced multiple assay endpoints where this one serves a reporter gene function. To generalize the intended target to other relatable targets, this assay endpoint is annotated to the dna binding intended target family, where the subfamily is paired box protein.
# Human liver HepG2 cells are transiently transfected with multiple reporter transcription units (MRTUs) in 6-well plates using FuGene 6 reagent (Roche; 3 ml FuGene/1 mg DNA). The MRTU constructs are regulated by a cis-regulating element (promoter). […] A major difference between the CIS and TRANS system is that in CIS activities of endogenous TFs are measured, whereas the TRANS assay evaluates changes in activities of exogenous, chimeric NR-Gal4 proteins. […] At the end of 24 hour incubation, total RNA was isolated using TriZol reagent (Invitrogen). The isolated RNA is then reverse-transcribed using oligo(dT) primer and Mo-MLV reverse transcriptase (Invitrogen) with DNAse I (Ambion) treatment for 30 min. The one-tenth of the produced cDNA was amplified by PCR using Taq DNA polymerase (Invitrogen) and two reporter sequence-specific primers. The PCR products were fluorescently labeled by primer extension with 6-arboxyfluorescein (6-FAM) 5'-labeled reporter sequence-specific primer (2 min at 95 C, 20 s at 68 C and 10 min at 72 C) and these products were digested with 5U of HpaI (New England Biolabs) for 2h at 37 C. The fragments were purified using Qiaquick PCR columns (Qiagen), analyzed on an ABI 3130xL genetic analyzer (Applied Biosystems) with peak positions identified by using a set of X-rhodamine (ROX)-labeled MapMarker1000 molecular weight standards (BioVentures). The raw capillary electrophoresis data was processed using Attagraph software (Attagene).
# Sequence of Paired box protein Pax-6 (Homo sapiens) (P26367 whole entry, looked up): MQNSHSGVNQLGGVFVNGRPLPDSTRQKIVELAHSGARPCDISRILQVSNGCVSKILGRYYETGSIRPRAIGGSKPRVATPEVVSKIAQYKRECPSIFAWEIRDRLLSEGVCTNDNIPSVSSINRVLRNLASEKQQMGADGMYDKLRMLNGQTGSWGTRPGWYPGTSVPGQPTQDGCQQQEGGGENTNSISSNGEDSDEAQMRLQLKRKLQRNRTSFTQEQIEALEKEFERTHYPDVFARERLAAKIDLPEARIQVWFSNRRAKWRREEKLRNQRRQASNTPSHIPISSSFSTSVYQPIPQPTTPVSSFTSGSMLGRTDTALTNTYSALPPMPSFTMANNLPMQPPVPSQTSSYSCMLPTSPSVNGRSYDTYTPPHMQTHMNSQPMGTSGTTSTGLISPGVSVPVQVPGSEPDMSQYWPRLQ
SMILES,outcome,AC50
O=C(O)C1CCC(C(=O)O)CC1 (stereo not given),inactive,–
CC(CC=O)CC(C)(C)C (stereo not given),inactive,–
NC(=O)Nc1ccccc1,inactive,–
CC(C)COC(=O)CC(C(=O)OCC(C)C)S(=O)(=O)O (stereo not given),inactive,–
CCCC1CCCC(=O)O1 (stereo not given),inactive,–
CC1CCC(=O)C1=O (stereo not given),inactive,–
CC1=CC=C(C(C)C)CC1,inactive,–
CCCCCCCCCC(C)=O,inactive,–
CC(C=O)c1ccccc1 (stereo not given),inactive,–
[Cl][Eu]([Cl])[Cl],inactive,–
CCCC(CC)c1ccccc1 (stereo not given),inactive,–
C=CC(C)(O)CC/C=C(\C)CC (stereo not given),inactive,–
O=C(O)/C=C/c1ccccc1,inactive,–
C=CC(=O)NC(C)(C)C,inactive,–
O=C1c2ccccc2C(=O)c2cc(S(=O)(=O)O)ccc21,inactive,–
C[N+](C)(C)CCCNS(=O)(=O)C(F)(F)C(F)(F)C(F)(F)C(F)(F)C(F)(F)C(F)(F)C(F)(F)C(F)(F)F,inactive,–
CCCSSCCC,inactive,–
Clc1cc(Cl)c(Cl)c(Cl)c1Cl,inactive,–
O=C(O)c1cc(O)c2ccccc2c1O,inactive,–
Cc1ccc(S(=O)(=O)N=C=O)cc1,inactive,–

SMILES,outcome,AC50
Oc1ccc(/C=C/c2cc(O)cc(O)c2)cc1,inactive,–
CC(C)c1cccc(C(C)C)c1N,inactive,–
CCOC(=O)c1ccccc1C,inactive,–
O=C(OCCc1ccccc1)c1ccccc1,inactive,–
COc1ccc(C(=O)/C(Br)=C\C(=O)O)cc1,–,57.1 µM (active)
CC1(C)CC(O)CC(C)(C)N1[O],inactive,–
CC1(C)C(=O)N(CO)C(=O)N1CO,inactive,–
CC1OC(=O)C(C)OC1=O (stereo not given),inactive,–
O=C1CCCCC1C1CCCCC1 (stereo not given),inactive,–
CC(=O)OCCc1ccccc1,inactive,–
CC1=CP(=O)(c2ccccc2)CC1 (stereo not given),inactive,–
O=C(C=Cc1ccccc1)OCCc1ccccc1,inactive,–
N#CC1(N)CCCCC1,inactive,–
Clc1cccnc1,inactive,–
CCCCC(C=O)CC (stereo not given),inactive,–
CCCCCCCCCCCCc1ccc(O)cc1,inactive,–
c1ccc(-c2nc3ccccc3[nH]2)cc1,inactive,–
C=C(C)OC(C)=O,inactive,–
c1ccc2cnccc2c1,inactive,–
CC(=O)/C=C/C1C(C)=CCCC1(C)C (stereo not given),inactive,–
